TRPV1 PAM – enhances activation of the human vanilloid receptor TRPV1; 0.02% of 320,000 active; potentiation, % at 8.33 µM; Q8NER1; AID 540277; TRPV1-expressing cells, Fluo-8 calcium influx, capsaicin EC20 potentiation; in the data active means potentiation above about 80%; inconclusive means between about 30% and that limit; further: 0% is about no effect
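Cells expressing TRPV1 were dye-loaded with Fluo-8 and read kinetically: 10 s baseline, 3 min after compound (agonist portion), then 2 min after EC20 capsaicin (allosteric enhancer portion). Calcium-bound dye fluorescence at 480/520 nm.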
D1 ag – human D1 receptor agonism. P21728. HEK293 T-REx D1 cells, calcium flux, agonist mode. activation, % at 2 µM. 1% of 360,000 active; in the data active means activation above about 30%; further: 0% is about no effect
Target sequence (P21728 whole entry, looked up): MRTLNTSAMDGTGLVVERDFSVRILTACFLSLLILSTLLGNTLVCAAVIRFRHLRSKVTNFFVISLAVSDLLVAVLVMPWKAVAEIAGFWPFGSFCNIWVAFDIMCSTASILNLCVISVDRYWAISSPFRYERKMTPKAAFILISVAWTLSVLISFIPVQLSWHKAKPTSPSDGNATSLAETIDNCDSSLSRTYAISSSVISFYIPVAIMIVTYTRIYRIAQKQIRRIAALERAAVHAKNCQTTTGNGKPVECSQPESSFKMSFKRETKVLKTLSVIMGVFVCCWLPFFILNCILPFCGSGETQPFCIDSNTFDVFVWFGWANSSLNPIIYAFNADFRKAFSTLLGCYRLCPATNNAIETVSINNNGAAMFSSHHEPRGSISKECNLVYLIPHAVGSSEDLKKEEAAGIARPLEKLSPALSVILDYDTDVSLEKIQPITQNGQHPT
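Inducible HEK293 T-REx D1 cells, force-coupled to calcium signalling, were plated at 4000 cells/well with tetracycline and held overnight at 30 C. After no-wash calcium dye loading, compound-evoked calcium rise over 180 s flagged agonists.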
TRPV1 ag – human TRPV1 agonism; activation, % at 8.33 µM; Q8NER1; 0.19% of 320,000 active; TRPV1-expressing cells, Fluo-8 calcium influx, agonist mode; AID 540275; in the data active means activation above about 80%; inconclusive means between about 30% and that limit; further: 0% is about no effect
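Cells expressing TRPV1 were dye-loaded with Fluo-8 and read kinetically: 10 s baseline, 3 min after compound (agonist portion), then 2 min after EC20 capsaicin (allosteric enhancer portion). Calcium-bound dye fluorescence at 480/520 nm.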
D1 antag – human D1 dopamine receptor antagonism | P21728 | HEK293 TREx D1 cells, calcium flux, dopamine EC80; stronger effect = lower value | activity change, negative = inhibition, % at 10 µM | 3.2% of 360,000 active; in the data active means activity change below about -30%; further: on the % scale 0 is the no-effect control and ±100 the full control effect
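Inducible Hek293 Trex D1 cells (tetracycline, overnight, 30 C). Calcium dye 30–90 min RT. Antagonist mode: EC80 dopamine added after 180 s compound read.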
D1 potentiator – enhances dopamine response at the human D1 receptor. P21728. HEK293 TREx D1 cells, calcium flux, dopamine EC20 potentiation. potentiation, % at 10 µM. 0.036% of 360,000 active. AID 504651; in the data active means potentiation above about 30%; further: 0% is about no effect
Starred values were filed as active, the others as inactive; ? = inconclusive; · = no result given; ! = a repeat was not active. In the library only some 4.2% were active in any assay of this set; here they are far more common.

SMILES	TRPV1 PAM	D1 ag	TRPV1 ag	D1 antag	D1 potentiator
CC(=O)Nc1cccc(-c2nnc(SCC(=O)c3cc([N+](=O)[O-])ccc3Br)o2)c1	·	0	·	-9	-5
COCCNCCCCOc1ccc(Br)cc1C	-5	11	-1	-17	-8
CC1(CCc2ccc3c(c2)OCO3)NC(=O)c2ccccc2N1 (stereo not given)	6	2	2	-9	-6
COc1ccc(CNC(=O)CSc2nc3ccsc3c(=O)n2Cc2ccccc2Cl)cc1	·	7	·	9	3
COc1ccccc1C(=O)OCc1cc(=O)n2nc(C3CC3)sc2n1	·	6	·	5	-2
CC(=O)c1ccc(OCC(=O)NC2CCS(=O)(=O)C2)cc1 (stereo not given)	-3	0	-1	0	5
CCC(=O)NC(c1ccc(C)s1)c1cc(Cl)c2cccnc2c1O (stereo not given)	·	10	·	-58*	-7
CCc1nonc1NC(=O)c1oc2ccc(Br)cc2c1C	-5	3	1	-2	-3
S=c1nc(C2CCCCC2)[nH][nH]1	-5	1	3	-50*	2
S=C(Nc1cccc(Cl)c1)NC1CCCCC1	-5	22	19	-34*	-2
O=C(Nc1ccccn1)c1cccc(S(=O)(=O)N2CCOCC2)c1	9	0	9	16	3
COc1ccc(C2CC(=O)N(CC(=O)Nc3ccc(C(F)(F)F)cc3)c3ccccc3S2)cc1 (stereo not given)	·	1	·	-8	-2
CC1(CCc2ccc3c(c2)OCO3)NCCc2c1[nH]c1ccccc21 (stereo not given)	-1	128*	3	-38*	-5
COc1ccc(NC(=O)Cn2c(SCc3ccc(C)cc3)nc3cccnc32)cc1OC	·	2	·	-11	-1
CC(C(=O)Nc1cc(C(F)(F)F)ccc1Cl)n1nnc2sc3c(c2c1=O)CCCC3 (stereo not given)	·	1	·	4	11
COC(=O)C1Cc2ccccc2CN1S(=O)(=O)c1ccc(F)cc1 (stereo not given)	-7	0	6	-36*	-3
Cc1[nH]c2ccc(F)cc2c1CCN(Cc1cccnc1)C(=S)Nc1ccc(F)cc1	7	21	-2	-37*	-12
CC(=O)N1CCN(c2ccc(NC(=O)C(C)Oc3ccc(Cl)cc3Cl)cc2)CC1 (stereo not given)	28	-1	3	1	0
CCCCn1c(N)c(NCC)c(=O)[nH]c1=O	-1	4	1	2	5
COc1ccc(NC(=O)C2CCCN(CCCc3ccccc3)C2)cc1OCC(C)C (stereo not given)	-14	90*	19	-3	-6
S=C(NCCN1CCOCC1)Nc1ccc(Br)cc1	2	5	-3	-2	-2
CCN(Cc1ccccc1)S(=O)(=O)c1ccc(F)c(C(=O)Nc2cc(C)ccc2OC)c1	·	4	·	-12	-2
CCCn1c(N2CCN(C)CC2)nc2c1c(=O)[nH]c(=O)n2C	-16	2	1	-31*	-10
Cc1cc(/C=N/NC(N)=S)c(C)n1-c1ccc(Br)cc1	2	5	4	-49*	-17
Cc1ccc(NC(=O)c2cccc(NC(=O)N3CCSc4ncccc43)c2)cc1Cl	·	2	·	4	-2
SMILES	TRPV1 PAM	D1 ag	TRPV1 ag	D1 antag	D1 potentiator
COc1ccc(C(=O)Nc2nnc(S(=O)(=O)N3CCN(c4ccc(F)cc4)CC3)s2)cc1	·	1	·	-5	2
CCc1c(C)nc(SCC(=O)NNC(=O)Cc2ccc(OC)cc2)[nH]c1=O	-10	3	4	-11	-10
Cc1ccc(NCC(O)Cn2cnc3c2c(=O)n(C)c(=O)n3C)cc1 (stereo not given)	2	2	0	7	-4
Cc1cc(Cl)ccc1OCCCC(=O)NC1CCN(C)CC1	10	23	0	-42*	-15
Cc1ccc(C)c(N(C)S(=O)(=O)c2ccc3[nH]cc(C(=O)NC4CCCC4)c(=O)c3c2)c1	·	0	·	-11	-1
CC(=O)Nc1ccc(C(=O)N/N=C/c2ccc(F)cc2)cc1	-6	2	7	7	-6
CN(C)CCNc1ncnc2c1cnn2-c1cccc(Cl)c1	·	37*	·	0	-2
COc1ccccc1CCC(=O)Nc1ccc(OC)c(S(=O)(=O)N2CCCCC2)c1	1	6	-4	-4	·
Cc1cccc(C(=O)N2CCc3cc(CNS(=O)(=O)c4ccc(Cl)s4)ccc32)c1	·	11	·	8	1
COc1ccccc1-c1ccc(Nc2cccc(C(F)(F)F)c2)nn1	?	-1	-7	-13	-9
Cc1nc(-c2cccnc2)sc1C(=O)Nc1ccc(C(F)(F)F)cc1	-30	2	-1	-33*	-3
CC1CCCCN1Cc1c(O)ccc2c(=O)c(-c3ccc(Cl)cc3)c(C(F)(F)F)oc12 (stereo not given)	·	0	·	4	-2
COc1ccc(CCN2C(=O)CN(C3CCCCCC3)C(=O)C2c2ccc(C)cc2)cc1OC (stereo not given)	·	-1	·	11	2
CCCc1nc2sc3ccccc3c(=O)c2c(=O)n1Cc1ccco1	-4	80*	11	42	11
Cc1c(N/C(=N/S(=O)(=O)c2ccccc2)c2ccc(Cl)cc2)c(=O)n(-c2ccccc2)n1C	4	1	6	-2	1
O=C(COC(=O)C1CCC1)Nc1ccc(Oc2ccccc2)cc1	-20	4	?	-14	-2
COc1ccc(-c2cn3c(n2)sc2cc(C(=O)N4CCCCC4)ccc23)cc1	·	1	·	-1	-1
Cc1ccc2oc(-c3ccc(Cl)cc3)c(O)c(=O)c2c1	·	71*	·	-22	-2
COC(=O)COc1nsnc1N1CCOCC1	?	1	-1	-60*	-6
Cc1cccc(NC(=O)Cn2c(O)c(N=NC(=O)c3ccccc3O)c3ccccc32)c1	-6	3	0	-16	-5
CCc1ccccc1Nc1cc(C(=O)NC2CCC(C)CC2)c2ccccc2n1 (stereo not given)	·	1	·	-6	0
O=C(CSc1ccc(Cl)cc1)N/N=C/c1ccc([N+](=O)[O-])o1	0	9	-1	-34*	-11
Cc1ccc(OCC(=O)Nc2ccccc2C(=O)OCc2cc(=O)n3nc(C4CC4)sc3n2)cc1	·	-1	·	-3	0
CC(=O)Nc1ccc(Nc2nc(C)c([N+](=O)[O-])c(N(C)c3ccccc3)n2)cc1	-4	6	-2	-32*	-11
FC(F)(F)c1ccccc1NC(=S)Nc1ccccc1	9	0	-7	-35*	1
COc1ccccc1N1CCN(CCCNC(=O)c2nnc(Cc3ccc(F)cc3Cl)o2)CC1	·	5	·	-39*	-5

High-throughput results deposited in PubChem BioAssay by National Center for Advancing Translational Sciences (NCATS).
